The values below come from PubChem BioAssay (NCI).

Test systems include SR leukemia; RPMI-8226 leukemia; OVCAR-8 ovarian; OVCAR-5 ovarian; SK-OV-3 ovarian; IGROV1 ovarian; OVCAR-3 ovarian; HS 578T breast; NCI/ADR-RES ovarian; OVCAR-4 ovarian.
Common to all, as to experiment: NCI-60 one-dose screen, 48 h (100 = growth as untreated, 0 = no growth, -100 = all killed)
Holding throughout (conditions): 10 µM unless noted

About 83,000 compounds went through this panel and 20% of them were active in at least one assay; those are over-represented in the sample as a whole.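 48-hour exposure, single concentration, 96-well plates; percent growth endpoint where 0 means no net growth. Active: below 10.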 Values without a mark were called inactive. Active and inactive are the calls of the source.

As to `N=c1ccc2nc3ccc(N)cc3sc-2c1`, the growth in the assay on SR leukemia is 38.2%; with RPMI-8226 leukemia, 30%; in the assay on OVCAR-8 ovarian, 13.5%; in the assay on OVCAR-5 ovarian it was 48.1%; in the assay with SK-OV-3 ovarian it was 58.4%; in the assay on IGROV1 ovarian, 40.6%. In addition, the growth is 0.418% (active) with OVCAR-3 ovarian, 51.9% in the assay with HS 578T breast and 9.73% (active) in the assay with NCI/ADR-RES ovarian.

As for `CC(C)(C)N1CCC1C(N)=O` (stereo not drawn), the growth in the assay on SR leukemia was 115%; in the assay with RPMI-8226 leukemia it was 87.5%; in the assay with OVCAR-8 ovarian, 102%; in the assay with OVCAR-5 ovarian, 48.7%; in the assay on SK-OV-3 ovarian, 104%; in the assay with IGROV1 ovarian, 265%. The growth in the assay with OVCAR-3 ovarian is 105%; in the assay with HS 578T breast, 111%; in the assay on NCI/ADR-RES ovarian, -4.51% (active).

With `COc1ccc(/C=C2\N=C(c3ccccc3)N(C(=O)c3ccccc3O)NC2=O)cc1`, the growth in the assay with SR leukemia was 64%; in the assay on RPMI-8226 leukemia it was 46.2%; in the assay on OVCAR-8 ovarian, 109%; in the assay with OVCAR-5 ovarian, 98.5%; in the assay on SK-OV-3 ovarian it was 100%; with IGROV1 ovarian, 98.2%. In addition, the values for the growth in the assay on OVCAR-3 ovarian, in the assay with HS 578T breast and in the assay with NCI/ADR-RES ovarian were 118%, 93.8% and 93.1%, respectively.

In the case of `OCc1ncc(-c2ccccc2)s1`, the growth was 107% in the assay on SR leukemia; 87.6% in the assay with RPMI-8226 leukemia; 107% with OVCAR-8 ovarian; 92.2% in the assay with OVCAR-5 ovarian; 99.4% in the assay with SK-OV-3 ovarian; 113% in the assay with IGROV1 ovarian. Besides, the values for the growth with OVCAR-3 ovarian, in the assay with HS 578T breast and in the assay with NCI/ADR-RES ovarian were 101%, 108% and 22.1%, respectively.

In the case of `COc1cccc(CC(C)=C(c2ccc(OCCN(C)C)cc2)c2ccc(OCCN(C)C)cc2)c1`, the growth was -17% (active) in the assay on SR leukemia; -31.1% (active) in the assay with RPMI-8226 leukemia; -2.71% (active) in the assay with OVCAR-8 ovarian; 21.2% in the assay with OVCAR-5 ovarian; 70.2% in the assay on SK-OV-3 ovarian; 8.66% (active) in the assay with IGROV1 ovarian. The growth with OVCAR-3 ovarian is -17.8% (active); with HS 578T breast it was 42.4%; in the assay on NCI/ADR-RES ovarian, 19%.

As for `CCN(CC)CCC(CNc1ccnc2cc(Cl)ccc12)c1ccccc1` (stereo not drawn), the growth is 20.5% in the assay with SR leukemia; 59.3% in the assay with RPMI-8226 leukemia; 61.2% with OVCAR-8 ovarian; 87.9% with OVCAR-5 ovarian; 85.6% with SK-OV-3 ovarian; 80.2% with IGROV1 ovarian. Further, the growth was 79.9% in the assay with OVCAR-3 ovarian and 46.8% with HS 578T breast.

In the case of `C=C(C)[C@@H]1C[C@@H]2Cc3ccc(Cl)c(C)c3N1O2`, the growth is 80.2% in the assay on SR leukemia; 78.6% in the assay with RPMI-8226 leukemia; 107% with OVCAR-8 ovarian; 79.5% in the assay on OVCAR-5 ovarian; 99.6% with SK-OV-3 ovarian; 111% in the assay with IGROV1 ovarian. The growth in the assay with OVCAR-3 ovarian was 105%; in the assay on HS 578T breast it was 97%.

For the compound `COc1ccc(C2=CC(c3cc(OC)c(OC)c(OC)c3)NC(=O)N2)cc1OC` (stereo not drawn), the growth in the assay on SR leukemia was 9.57% (active); in the assay on RPMI-8226 leukemia it was 4.8% (active); with OVCAR-8 ovarian it was 18.8%; with OVCAR-5 ovarian, 34.6%; with SK-OV-3 ovarian it was 23.3%; in the assay with IGROV1 ovarian, -17.7% (active). In addition, the growth with OVCAR-3 ovarian was -24% (active); in the assay on HS 578T breast, 7.62% (active); with NCI/ADR-RES ovarian, 13.7%.

`ClC(Cl)c1nc(-c2ccccc2)nc2cc(-c3ccccc3)nn12`: the growth was 90.7% in the assay on SR leukemia; 17.3% with RPMI-8226 leukemia; 81.3% in the assay on OVCAR-8 ovarian; 121% in the assay with OVCAR-5 ovarian; 63.4% in the assay with OVCAR-4 ovarian; 67% in the assay on IGROV1 ovarian. Moreover, the growth in the assay on OVCAR-3 ovarian was -9.5% (active); with HS 578T breast, 63%; with NCI/ADR-RES ovarian, 54.6%.

As for `C=C[C@@H]1C[C@@H]2Cc3cc(F)ccc3N1O2`, the growth in the assay with SR leukemia was 32%; in the assay on RPMI-8226 leukemia it was 94.1%; with OVCAR-8 ovarian, 114%; in the assay on OVCAR-5 ovarian, 97%; in the assay with SK-OV-3 ovarian, 113%; with IGROV1 ovarian, 122%. Besides, the growth in the assay with OVCAR-3 ovarian is 113%; with HS 578T breast, 106%; in the assay with NCI/ADR-RES ovarian, 102%.

With `Oc1ccc2cc(Br)ccc2c1-c1c(O)ccc2cc(Br)ccc12`, the growth in the assay with SR leukemia is 30.9%; in the assay on RPMI-8226 leukemia, 64.9%; in the assay on OVCAR-8 ovarian it was 72.7%; with OVCAR-5 ovarian it was 94.1%; with SK-OV-3 ovarian it was 64.7%; in the assay on IGROV1 ovarian it was 28%. Further, the growth in the assay with OVCAR-3 ovarian was 65.5%; with HS 578T breast, 50.2%; in the assay on NCI/ADR-RES ovarian it was 56.2%.

Regarding `c1ccc(-c2nnc(-c3ccccn3)s2)nc1`, the growth is 96.7% in the assay on SR leukemia; 54.8% in the assay with RPMI-8226 leukemia; 94% in the assay on OVCAR-8 ovarian; 92.2% with OVCAR-5 ovarian; 95.2% in the assay with SK-OV-3 ovarian; 80.7% with IGROV1 ovarian. Moreover, the growth in the assay with OVCAR-3 ovarian is 95.5%; in the assay on HS 578T breast it was 142%; in the assay with NCI/ADR-RES ovarian, 83%.

Regarding `CCCCCCN1CSC(=S)N(CCCCCC)C1`, the growth in the assay with SR leukemia was 104%; in the assay with RPMI-8226 leukemia, 86.5%; in the assay on OVCAR-8 ovarian, 103%; in the assay with OVCAR-5 ovarian, 112%; in the assay on SK-OV-3 ovarian it was 107%; in the assay on IGROV1 ovarian it was 101%. The growth with OVCAR-3 ovarian is 109%; in the assay with HS 578T breast, 105%; with NCI/ADR-RES ovarian, 89.9%.

In the case of `COc1ccc(-c2ccc(-c3ccc(C(=N)N)s3)s2)cc1Cl`, the growth in the assay with SR leukemia was -16.5% (active); with RPMI-8226 leukemia, -39.7% (active); in the assay on OVCAR-8 ovarian, -23.3% (active); in the assay with OVCAR-5 ovarian, 68.4%; in the assay on OVCAR-4 ovarian it was 72.5%; in the assay with IGROV1 ovarian, 5.34% (active). Also, the growth in the assay with OVCAR-3 ovarian was -90.6% (active); in the assay with HS 578T breast it was 87%; in the assay on NCI/ADR-RES ovarian, 27.8%.

Take `CCCCOc1ccc(/C=C2/SC(N3CCOCC3)=NC2=O)cc1OCC`: the growth is 89.5% in the assay with SR leukemia; 95.6% in the assay with RPMI-8226 leukemia; 103% in the assay with OVCAR-8 ovarian; 88.3% in the assay with OVCAR-5 ovarian; -16.1% (active) in the assay with SK-OV-3 ovarian; 89% in the assay on IGROV1 ovarian. The values for the growth in the assay on OVCAR-3 ovarian, in the assay with HS 578T breast and with NCI/ADR-RES ovarian were 115%, 104% and 94.5%, respectively.
